Reference: PubChem BioAssay (Tox21)
Records with an inconclusive call do not appear. Values without a mark were called inactive. The source made the active and inactive calls. Calls follow the shape of the dose curve; as a rule, active = well fitted activation curve with a large enough effect in the signal ratio in the repeat runs (not every such curve was filed as active); inconclusive = weak or mixed curves; inactive = flat fitted curve, though single readings scatter; the % refers to the signal ratio.

Experiment: p53 small molecule agonists, cell-based qHTS assay (AID 1963582)
Conditions: HCT-116 p53RE-bla reporter, beta-lactamase FRET ratio, 16 h; series mostly up to 66 µM; activation: at the top concentration
From the text: National Center for Advancing Translational Sciences [NCATS]
Division of Preclinical Innovation [DPI]
U.S. Environmental Protection Agency [EPA]
National Institutes of Environmental Health Sciences [NIEHS]
National Toxicology Program [NTP]
U.S. Food and Drug Administration [FDA]
p53, a tumor suppressor protein, is activated following cellular insult, including DNA damage and other cellular stresses. The activation of p53 regulates cell fate by inducing DNA repair, cell cycle arrest, apoptosis, or cellular senescence. The activation of p53, therefore, is a good indicator of DNA damage and other cellular stresses. […] The activation of the reporter gene under culture conditions can be detected by fluorescence intensity. This cell line was used to screen the Tox21 10K compound library in a 1536-well plate format and to identify agonists that activate the p53 signaling pathway.
Tox21 Assay Protocol Summary:
The p53RE-bla cells were dispensed at 4,000 cells/5 ul/well in 1536-well black wall/clear bottom plates using a Multidrop dispenser. After the assay plates were incubated at a 37 C/5% CO2 incubator for 5 hours, 23 nL of compounds dissolved in DMSO, positive controls or DMSO only was transferred to the assay plate by a pin tool. The plates were incubated at 37 C for 16 hours. After 1 uL of LiveBLAzerTM B/G FRET substrate was added using a Flying Reagent Dispenser, the plates were incubated at room temperature for 2 hours, and fluorescence intensity was measured by an Envision plate reader.
% is scaled to controls: 0 for no effect and ±100 for the full control effect; potency is read from the fitted curve at half-maximal effect.

| SMILES | Potency | activation |
| --- | --- | --- |
| CN(C)CCC#N | inactive | – |
| CNC(=S)S | inactive | – |
| CCCCOC(=O)c1ccccc1C(=O)O | – | 0.0575% |
| CNC(=O)Oc1ccccc1OC(C)C | – | -1.11% |
| ClCc1ccccc1CCl | – | -4.7% |
| Sc1ccccc1Cl | – | 0.972% [at 30.3 µM] |
| CCC(Br)(CC)C(=O)NC(N)=O | – | 3.06% |
| CCOC(=O)CP(=O)(OCC)OCC | – | -2.39% |
| CCCCOC(=O)COC(=O)c1ccccc1C(=O)OCCCC | inactive | – |
| COc1ccc(CO)cc1 | inactive | – |
| ClCc1ccccc1 | – | 1.42% |
| CCN | – | 0.895% |
| Oc1ccccc1Cl | inactive | – |
| O=C(O)C1C2CCC(O2)C1C(=O)O (stereo not given) | inactive | – |
| Cc1ccc(C(=O)Cl)cc1 | – | -0.555% |
| CCCOC(=O)c1ccccc1C(=O)OCCC | – | -1.52% |
| CS(=O)(=O)Cl | – | -0.445% |
| N#CC(Cl)(Cl)Cl | – | 4.93% |
| Nc1ccccc1 | inactive | – |
| CC(C)Nc1nc(Cl)nc(NC(C)C)n1 | inactive | – |

| SMILES | Potency | activation |
| --- | --- | --- |
| COS(=O)(=O)c1ccc(C)cc1 | – | -5.35% |
| O=C(O)c1ccc(=O)[nH]c1 | – | 0.196% [at 30.3 µM] |
| CN(C)C(=S)SSC(=S)N(C)C | inactive | – |
| COc1ccccc1OC | – | 3.32% |
| CCN(CC)CCN1C(=O)CN=C(c2ccccc2F)c2cc(Cl)ccc21 | – | -3.33% [at 30.3 µM] |
| [N-]=[N+]=[N-] | inactive | – |
| CC(C)c1ccc(CO)cc1 | inactive | – |
| CN(C)CCc1ccc(O)cc1 | – | 0.254% [at 30.3 µM] |
| CN(C)c1ccc(C(=O)c2ccc(N(C)C)cc2)cc1 | 11.4 µM (active) | – |
| OCC(Br)CBr (stereo not given) | – | -1.56% |
| CNC(C)(C)Cc1ccccc1 | – | 1.6% [at 30.3 µM] |
| Cl/C=C\CCl | – | 5.54% |
| CCOP(=S)(OCC)O/N=C(\C#N)c1ccccc1 | – | 13.6% [at 30.3 µM] |
| COCCl | inactive | – |
| CCOP(=O)(OCC)Oc1ccc([N+](=O)[O-])cc1 | – | -1.09% |
| O=C(NC(=O)c1ccccc1Cl)Nc1ccc(OC(F)(F)F)cc1 | – | 1.18% |
| CC(C)C1(C)N=C(c2ncccc2C(=O)O)NC1=O (stereo not given) | – | 0.664% |
| CC(=[OH+])/C=C(/C)[O-].CC(=[OH+])/C=C(\C)[O-].CC(=[OH+])/C=C(\C)[O-].[Fe] | – | 3.24% |
| O=[N+]([O-])c1ccc(CBr)cc1 | – | -0.0751% |
| CCCN(CCC)c1c([N+](=O)[O-])cc(C(C)C)cc1[N+](=O)[O-] | – | 6% |
